This is an account of results in PubChem BioAssay.

For assay [1], the system named is Wnt5a (protein binding on small-molecule microarray). Put plainly: small molecules binding Wnt5a protein – biophysical, small-molecule microarray, 635/667 nm fluorescence, primary screen (AID 1142).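 Note: fluorescence read at 667 nm with signal to noise per printed feature.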 To be noted: 635 nm fluorescence, higher = more signal.
Assay [2] is described as follows: ATP-based viability of Huh7 replicon cells – cell-based, CellTiter-Glo luminescence, basal, 48 h, cytotoxicity control for HCV replication inhibitor project, primary screen (AID 1143).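 Note: Huh7 hepatoma cells carrying a hepatitis C replication reporter with no stimulus; test concentration not given here.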 To be noted: higher = more signal, called active from +8 up or from −8 down. A general note: Replicon systems follow genome replication, usually without infectious particles.
Assay [3] can be described thus: Pseudomonas biofilm growth suppression – PAO1 strain, BacTiter-Glo luminescence, LB-PBS, primary screen (AID 1144). The conditions noted are these: P. aeruginosa PAO1 biofilm, 12 h, higher = more signal.
Assay [4] in a line: basal CRE-LacZ reporter activity in PC12 – cell-based, unstimulated, primary screen (AID 1145). The conditions noted are these: no forskolin, luminescence, 4.5 h, higher = more signal, called active from +8 up or from −8 down.
Assay [5] in a line: forskolin-driven CRE-LacZ activity in PC12 – cell-based, CRE-LacZ reporter, forskolin-stimulated, primary screen (AID 1146).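 Note: PC12 cells with 6xCRE LacZ reporter stimulated by forskolin 10 µM; beta-galactosidase reporter signal reflecting CREB driven transcription.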 To be noted: luminescence, 4.5 h, higher = more signal, called active from +8 up or from −8 down.
For assay [6], the target named is Streptavidin (Streptomyces avidinii) (UniProt P22629). Nature of the assay: compounds binding control protein streptavidin – biophysical, small-molecule microarray, 635/667 nm fluorescence, artefact control for SMM compound annotation, primary screen (AID 1147).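 Note: signal reflects streptavidin binding to arrayed compounds as a control protein.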 To be noted: higher = more signal.
Chain of Streptavidin (Streptomyces avidinii) (P22629 whole entry, looked up): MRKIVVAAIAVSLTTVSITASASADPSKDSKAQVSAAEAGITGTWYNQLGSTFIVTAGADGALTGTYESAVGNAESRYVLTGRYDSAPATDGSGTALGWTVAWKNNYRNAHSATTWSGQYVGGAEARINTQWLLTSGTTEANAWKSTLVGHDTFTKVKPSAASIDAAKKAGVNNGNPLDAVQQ
Assay [7] is described as follows: probe aInhba binding on compound microarray – biochemical, small-molecule microarray, 635/667 nm fluorescence, primary screen (AID 1148).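 Note: score merges 667nm spot fluorescence with signal-to-noise for antibody binding to printed compounds.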 The conditions noted are these: higher = more signal.
The target of assay [8] is Torsin-1A (Homo sapiens) (UniProt O14656). Put plainly: TOR1A wild-type binding on microarray – cell lysate, small-molecule microarray, lysate, 635/667 nm, primary screen (AID 1149). To be noted: COS7 hTOR1A-WT lysate, 635 nm fluorescence, higher = more signal.
Chain of Torsin-1A (Homo sapiens) (O14656 whole entry, looked up): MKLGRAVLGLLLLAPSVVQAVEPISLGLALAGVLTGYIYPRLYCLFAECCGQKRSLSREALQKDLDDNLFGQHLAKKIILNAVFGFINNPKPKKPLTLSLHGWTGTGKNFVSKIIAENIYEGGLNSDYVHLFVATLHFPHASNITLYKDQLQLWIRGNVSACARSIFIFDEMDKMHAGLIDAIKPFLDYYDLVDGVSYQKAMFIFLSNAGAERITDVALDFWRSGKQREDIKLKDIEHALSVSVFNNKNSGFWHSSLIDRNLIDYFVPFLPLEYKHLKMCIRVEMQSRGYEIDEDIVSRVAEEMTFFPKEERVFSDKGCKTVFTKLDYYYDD
Assay [9] shares this target. Put plainly: torsin A mutant lysate binding on microarrays – cell lysate, small-molecule microarray, COS7 lysate, 635/667 nm fluorescence, primary screen (AID 1150).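 Note: score pools 667 nm emission and signal to noise measuring lysate protein binding.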 The conditions noted are these: COS7 hTOR1A mutant lysate, 635 nm fluorescence, higher = more signal.
The test system of assay [10] is Sonic hedgehog protein (Shh). Nature of the assay: Sonic hedgehog microarray binding compounds – biochemical, small-molecule microarray, 635/667 nm fluorescence, primary screen (AID 1151).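 Note: Shh protein binding to compounds spotted on small-molecule microarray slides; score combines spot fluorescence intensity with signal-to-noise across triplicate slides.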 To be noted: 635 nm fluorescence, higher = more signal.
The nature of assay [11]: optical density shifts of acrAB sulA E. coli – strain DRC41, OD650, 48 h, E. coli filamentation inducer project, primary screen (AID 1152).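 Note: E. coli MC1000 strain DRC41 lacking acrAB efflux pump and sulA.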 The conditions noted are these: higher = more signal, called active from +8 up or from −8 down.
Assay [12] is described as follows: probe aLefty1 binding on compound microarray – biochemical, small-molecule microarray, 635/667 nm fluorescence, primary screen (AID 1153).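 Note: score merges spot fluorescence with signal-to-noise ratio from the scanned slide images.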 To be noted: higher = more signal.
The nature of assay [13]: plasmodial surface anion channel blockers, osmotic lysis – cell-based, P. falciparum Indochina, OD700, 1 h, primary screen (AID 1154). The conditions noted are these: P. falciparum Indochina infected RBC osmotic lysis, higher = more signal, called active from +8 up or from −8 down.
A short description of assay [14]: plasmodial surface anion channel blockers, osmotic lysis – cell-based, P. falciparum Indochina, OD700, 2 h, primary screen (AID 1155).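 Note: lysis reports solute entry through the parasite surface anion channel PSAC.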 The conditions noted are these: P. falciparum Indochina infected erythrocytes, higher = more signal, called active from +8 up or from −8 down.
A short description of assay [15]: changes in parasitized red cell lysis, either direction – P. falciparum Indochina, OD700, 3 h, PSAC antagonist project, primary screen (AID 1156). The conditions noted are these: P. falciparum-infected erythrocytes, osmotic lysis, higher = more signal, called active from +8 up or from −8 down.
A short description of assay [16]: plasmodial surface anion channel blockers, osmotic lysis – cell-based, P. falciparum Indochina, OD700, 18 h, primary screen (AID 1157). To be noted: P. falciparum Indochina infected erythrocytes, osmotic lysis OD700, 18 h; higher = more signal, called active from +8 up or from −8 down.
The nature of assay [17]: S6 kinase pathway phospho-S6 level changes – cell-based, A549, cytoblot, luminescence, serum-stimulated, primary screen (AID 1158).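 Note: serum-stimulated A549 lung adenocarcinoma cells; signal is phosphorylated S6 detected by cytoblot immunostaining with HRP secondary.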 To be noted: 5 h, higher = more signal.
The target in assay [18] is NADPH oxidase 2 (Homo sapiens) (UniProt P04839). Nature of the assay: compounds shifting NOX2 Amplex Red fluorescence – cell-based, HEK293-NOX2, PMA-stimulated, NOX inhibitor project, primary screen (AID 1159). Note: test concentration not given here. The conditions noted are these: 45 min, higher = more signal, called active from +8 up or from −8 down.
Chain of NADPH oxidase 2 (Homo sapiens) (P04839 whole entry, looked up): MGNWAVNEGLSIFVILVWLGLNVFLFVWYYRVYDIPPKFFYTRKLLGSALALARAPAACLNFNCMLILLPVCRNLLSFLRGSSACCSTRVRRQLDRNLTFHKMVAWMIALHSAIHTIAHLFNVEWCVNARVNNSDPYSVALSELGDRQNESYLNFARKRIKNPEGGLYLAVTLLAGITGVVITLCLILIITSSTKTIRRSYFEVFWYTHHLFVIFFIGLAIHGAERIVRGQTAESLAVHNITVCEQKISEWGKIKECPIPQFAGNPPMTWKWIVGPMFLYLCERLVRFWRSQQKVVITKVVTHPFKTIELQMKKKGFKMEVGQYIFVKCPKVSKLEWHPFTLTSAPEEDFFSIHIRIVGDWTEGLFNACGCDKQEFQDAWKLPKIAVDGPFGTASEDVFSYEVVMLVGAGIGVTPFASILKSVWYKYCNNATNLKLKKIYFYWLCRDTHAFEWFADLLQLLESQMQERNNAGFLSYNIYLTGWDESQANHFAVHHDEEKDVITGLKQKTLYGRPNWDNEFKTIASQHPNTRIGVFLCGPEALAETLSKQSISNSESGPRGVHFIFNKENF
Assay [19] concerns the target NADPH oxidase 4 (Homo sapiens) (UniProt Q9NPH5). Put plainly: compounds shifting NOX4 Amplex Red fluorescence – cell-based, HEK293-NOX4, tetracycline-induced, NOX inhibitor project, primary screen (AID 1160). The conditions noted are these: HEK293-NOX4, Amplex Red H2O2 fluorescence, 45 min; higher = more signal, called active from +8 up or from −8 down.
For assay [20], the target named is NADPH oxidase 5 (Homo sapiens) (UniProt Q96PH1). Put plainly: compounds shifting NOX5 Amplex Red fluorescence – cell-based, HEK293-NOX5, NOX inhibitor project, primary screen (AID 1161). The conditions noted are these: HEK293-NOX5, ionomycin, 45 min, higher = more signal.
Chain of NADPH oxidase 5 (Homo sapiens) (Q96PH1 whole entry, looked up): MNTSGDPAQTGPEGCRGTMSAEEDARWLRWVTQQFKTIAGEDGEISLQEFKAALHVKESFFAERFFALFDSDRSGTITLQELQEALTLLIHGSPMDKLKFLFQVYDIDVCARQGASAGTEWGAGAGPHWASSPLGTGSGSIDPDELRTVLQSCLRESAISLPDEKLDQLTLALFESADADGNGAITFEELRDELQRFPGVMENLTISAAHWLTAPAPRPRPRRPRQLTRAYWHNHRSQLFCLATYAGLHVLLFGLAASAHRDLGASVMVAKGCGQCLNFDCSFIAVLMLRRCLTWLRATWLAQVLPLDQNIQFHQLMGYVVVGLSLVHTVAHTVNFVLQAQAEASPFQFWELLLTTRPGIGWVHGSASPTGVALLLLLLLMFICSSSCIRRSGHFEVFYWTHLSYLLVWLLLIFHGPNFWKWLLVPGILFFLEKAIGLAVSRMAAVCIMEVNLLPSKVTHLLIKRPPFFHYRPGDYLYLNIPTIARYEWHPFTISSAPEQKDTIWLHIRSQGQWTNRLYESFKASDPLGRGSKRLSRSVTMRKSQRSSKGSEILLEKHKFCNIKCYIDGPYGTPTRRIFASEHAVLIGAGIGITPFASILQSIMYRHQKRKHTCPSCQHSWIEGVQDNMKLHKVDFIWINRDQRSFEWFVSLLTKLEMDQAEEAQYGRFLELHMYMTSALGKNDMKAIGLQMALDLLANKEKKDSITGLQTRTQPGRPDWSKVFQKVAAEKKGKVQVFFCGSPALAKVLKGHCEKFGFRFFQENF

Structures are written as SMILES. Active and inactive are the calls of the source. Unless noted, the rule behind the calls is not given here.

Chain of NADPH oxidase 4 (Homo sapiens) (Q9NPH5 whole entry, looked up): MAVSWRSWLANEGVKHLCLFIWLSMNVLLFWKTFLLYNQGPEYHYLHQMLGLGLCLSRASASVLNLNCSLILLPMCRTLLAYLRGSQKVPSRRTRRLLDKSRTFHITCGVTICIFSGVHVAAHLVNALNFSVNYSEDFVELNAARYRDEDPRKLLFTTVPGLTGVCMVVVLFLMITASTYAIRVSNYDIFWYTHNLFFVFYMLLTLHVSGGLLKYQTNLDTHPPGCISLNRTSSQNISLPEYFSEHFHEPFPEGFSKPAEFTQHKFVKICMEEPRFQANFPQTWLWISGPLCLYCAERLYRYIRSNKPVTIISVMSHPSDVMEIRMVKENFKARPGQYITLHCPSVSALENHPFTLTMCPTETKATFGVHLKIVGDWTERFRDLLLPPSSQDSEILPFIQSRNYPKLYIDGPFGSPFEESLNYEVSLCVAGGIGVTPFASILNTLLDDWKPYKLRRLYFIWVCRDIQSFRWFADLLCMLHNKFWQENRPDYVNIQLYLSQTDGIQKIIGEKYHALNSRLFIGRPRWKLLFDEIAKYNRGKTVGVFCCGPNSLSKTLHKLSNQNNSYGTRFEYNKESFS

Take `COC(=O)c1ccc(OC)c(/C=C\CC(OC(=O)c2ccncc2)c2ccccc2)c1` (stereo not given): the composite z-score is 0.114 in assay [1]; 1.79 in [6]; -0.154 in assay [7]; 0.217 in [8]; 0.292 in assay [9]; 1.14 in assay [10]. The same compound had a composite z-score in assay [12] of -0.206. The z-score was -3.7 (inactive) in assay [2]; -0.526 (inactive) in assay [3]; 12.5 (active) in assay [4]; -1.88 (inactive) in [5]; 2.32 (inactive) in [11]; 20.4 (active) in assay [13]. Besides, the z-score in assay [14] is 3.1 (inactive); in [15], 0.543 (inactive); in [16], -1.02 (inactive); in assay [17], 1.93; in assay [18], -0.552 (inactive); in [19] it was 0.529 (inactive). Further, the z-score in assay [20] is -0.408.

For `CN1C(=O)C2C(C1=O)C1C=C(CCCO)C2C(C2CC2)N1C` (stereo not given), the composite z-score in [1] is 0.0748; in [6] it was -0.45; in assay [7] it was 0.0543; in assay [8] it was -0.427; in assay [9], -0.454; in assay [10], -0.685. Further, the composite z-score in assay [12] is -0.0683. Also, the z-score in assay [2] is -2.56 (inactive); in assay [3] it was 0.189 (inactive); in [4], 0.0295 (inactive); in assay [5], -0.984 (inactive); in [11], 0.667 (inactive); in [13] it was -0.452 (inactive). Besides, the z-score in assay [14] is -0.72 (inactive); in assay [15], 0.139 (inactive); in assay [16], -1.17 (inactive); in [17], 1.82; in assay [18], -0.0367 (inactive); in assay [19], -0.274 (inactive). Further, the z-score in [20] came out at 0.53.

Regarding `CC(CO)N1C(=O)[C@@H]2[C@H]3C(=O)OCC=C[C@H]3OC23C=CCN(c2ccc4ccccc4c2)C(=O)[C@@H]13` (stereo not given in full), the composite z-score in assay [1] was -1.02; in assay [6], -1.06; in assay [7] it was -0.128; in assay [8], -2.15; in [9], -1.05; in assay [10] it was -1.19. This compound also returned a composite z-score in [12] of 0.0927. Besides, the z-score in assay [2] is 0.417 (inactive); in assay [3], 1.19 (inactive); in [4] it was 0.862 (inactive); in [5], -0.702 (inactive); in assay [11], -0.855 (inactive); in assay [13] it was 0.201 (inactive). Moreover, the z-score in [14] was 0.0537 (inactive); in assay [15], 0.162 (inactive); in [16], -0.0627 (inactive); in assay [17] it was -0.409; in assay [18] it was 0.405 (inactive); in assay [19], 0.512 (inactive). In addition, the z-score in [20] turned out to be 1.79.

For the compound `COc1ccc([Si](C)(C)[C@H]2[C@H](CC(=O)N3CCC[C@H]3CO)O[C@@]3(C(=O)N(C)c4ccccc43)[C@@H]2C)cc1`, the composite z-score in assay [1] is -0.0653; in assay [6], -0.28; in assay [7] it was 0.152; in assay [8], 1.52; in assay [9], 0.732; in [10] it was 1.54. The compound further came in with a composite z-score in [12] of -0.0143. Further, the z-score is 0.191 (inactive) in assay [2]; -0.0357 (inactive) in assay [3]; 1.2 (inactive) in assay [4]; 1.33 (inactive) in assay [5]; -0.716 (inactive) in assay [11]; 0.577 (inactive) in assay [13]. The z-score in assay [14] was 0.225 (inactive); in assay [15], -0.0347 (inactive); in assay [16], 0.423 (inactive); in [17] it was -0.0454; in [18], 1.4 (inactive); in [19] it was 1.46 (inactive). In addition, in assay [20], the z-score is 1.86.

Consider `CCCCC(=C=CC[C@@H](O)c1ccccc1OCCO)C[C@@H](O)c1ccccn1`, for which the composite z-score in [1] was -0.11; in [6] it was -0.231; in assay [7] it was -0.024; in [8], -0.245; in assay [9] it was 0.495; in assay [10], 0.897. This compound also registered a composite z-score in assay [12] of -0.0192. Moreover, the z-score in assay [2] is -0.675 (inactive); in assay [3], -0.138 (inactive); in assay [4], 2.72 (inactive); in assay [5], -0.446 (inactive); in assay [11] it was 0.142 (inactive); in assay [13], 11.3 (active). Also, the z-score is 1.51 (inactive) in assay [14]; 1.02 (inactive) in [15]; 0.894 (inactive) in [16]; -0.261 in assay [17]; 1.32 (inactive) in [18]; -0.281 (inactive) in assay [19]. In addition, the z-score in assay [20] was -1.41.
